Results as given in PubChem BioAssay (EPA / NIEHS).
The source made the active and inactive calls. The calls were made as follows: active = hit-call score of the fitted dose curve at least 0.9, where 1 is the maximum; inactive = score below 0.9.

These compounds were tested against Paired box protein Pax-6 (Homo sapiens) (UniProt P26367) (assay: ATG_Pax6_CIS: Attagene CIS-FACTORIAL HepG2 Assay for human Paired Box 6 (PAX6) (AID 2282956)). Conditions: HepG2 CIS-FACTORIAL PAX6 reporter transcription, RNA readout; actives raise or lower the signal.
Paired box protein Pax-6 (Homo sapiens), sequence (P26367 whole entry, looked up): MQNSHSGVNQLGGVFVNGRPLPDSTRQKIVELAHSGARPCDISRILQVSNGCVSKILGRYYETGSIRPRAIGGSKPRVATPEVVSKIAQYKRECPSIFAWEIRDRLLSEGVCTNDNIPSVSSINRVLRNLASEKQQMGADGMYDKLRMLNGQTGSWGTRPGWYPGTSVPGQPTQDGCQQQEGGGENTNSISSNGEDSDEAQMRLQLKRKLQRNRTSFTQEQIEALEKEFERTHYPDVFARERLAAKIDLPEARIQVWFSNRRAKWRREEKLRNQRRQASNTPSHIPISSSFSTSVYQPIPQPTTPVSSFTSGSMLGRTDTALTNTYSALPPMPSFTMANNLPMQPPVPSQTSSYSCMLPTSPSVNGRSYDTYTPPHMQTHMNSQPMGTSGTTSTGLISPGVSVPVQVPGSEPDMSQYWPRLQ
Experimental: ATG_CIS is a cell-based, multiplexed-readout assay that uses HepG2, a human liver cell line, with measurements taken at 24 hours after chemical dosing in a 24-well plate.ATG_Pax6_CIS is one of 52 assay component(s) measured or calculated from the ATG_CIS assay. It is designed to make measurements of mRNA induction, a form of inducible reporter, as detected with fluorescence intensity signals by Reverse transcription polymerase chain reaction (RT-PCR) and Capillary electrophoresis technology.Data from the assay component ATG_Pax6_CIS was analyzed into 1 assay endpoint. This assay endpoint, ATG_Pax6_CIS, was analyzed with bidirectional fitting relative to DMSO as the negative control and baseline of activity. Using a type of inducible reporter, measures of mRNA for gain or loss-of-signal activity can be used to understand the reporter gene at the transcription factor-level as they relate to the gene PAX6. Furthermore, this assay endpoint can be referred to as a primary readout, because this assay has produced multiple assay endpoints where this one serves a reporter gene function. To generalize the intended target to other relatable targets, this assay endpoint is annotated to the dna binding intended target family, where the subfamily is paired box protein.
Human liver HepG2 cells are transiently transfected with multiple reporter transcription units (MRTUs) in 6-well plates using FuGene 6 reagent (Roche; 3 ml FuGene/1 mg DNA). The MRTU constructs are regulated by a cis-regulating element (promoter). […] A major difference between the CIS and TRANS system is that in CIS activities of endogenous TFs are measured, whereas the TRANS assay evaluates changes in activities of exogenous, chimeric NR-Gal4 proteins. […] At the end of 24 hour incubation, total RNA was isolated using TriZol reagent (Invitrogen). The isolated RNA is then reverse-transcribed using oligo(dT) primer and Mo-MLV reverse transcriptase (Invitrogen) with DNAse I (Ambion) treatment for 30 min. The one-tenth of the produced cDNA was amplified by PCR using Taq DNA polymerase (Invitrogen) and two reporter sequence-specific primers. The PCR products were fluorescently labeled by primer extension with 6-arboxyfluorescein (6-FAM) 5'-labeled reporter sequence-specific primer (2 min at 95 C, 20 s at 68 C and 10 min at 72 C) and these products were digested with 5U of HpaI (New England Biolabs) for 2h at 37 C. The fragments were purified using Qiaquick PCR columns (Qiagen), analyzed on an ABI 3130xL genetic analyzer (Applied Biosystems) with peak positions identified by using a set of X-rhodamine (ROX)-labeled MapMarker1000 molecular weight standards (BioVentures). The raw capillary electrophoresis data was processed using Attagraph software (Attagene).
In the case of `CCCCCCCCCCCC(=O)Cl`, the outcome is reported as “inactive”.
For `c1ccc(C[P+](c2ccccc2)(c2ccccc2)c2ccccc2)cc1`, the outcome was “inactive”.
For `CCN(CC)c1ccc(C=O)c(O)c1`, the outcome was “inactive”.
`O=C(O)C(F)(F)C(F)(F)C(F)(F)OC(F)(C(F)(F)F)C(F)(F)F` was tested, and the outcome was “inactive”.
`CCCCCCCCn1sc(Cl)c(Cl)c1=O` was tested, and the outcome was “inactive”.
With `CCCCCC/C=C/CCCCCCCC(=O)O` the outcome was “inactive”.
In the case of `O=C(F)C1(F)C(F)(F)C(F)(F)C(F)(F)C(F)(F)C1(F)F`, the outcome is reported as “inactive”.
For `O=C1OC(=O)c2ccc3c4c(ccc1c24)C(=O)OC3=O`, the outcome was “inactive”.
With `CC(C)OC(=O)COc1ccc(Cl)cc1Cl` the outcome was “inactive”.
With `CCc1cccc(C)c1N(C(=O)C(=O)O)C(C)COC` (stereo not given) the outcome was “inactive”.
`O=S(=O)(O)CCC(F)(F)C(F)(F)C(F)(F)C(F)(F)F` was tested, and the outcome was “inactive”.
For `CCOCN(C(=O)CS(=O)(=O)O)c1c(C)cccc1CC`, the outcome was “inactive”.
`CCOC(=O)CCC(C)=O` was tested, and the outcome was “inactive”.
In the case of `Cc1ccc2c(c1)OCC(=O)CO2`, the outcome is reported as “inactive”.
`C=CCOC(=O)CC(C)C` was tested, and the outcome was “inactive”.
With `O=C(O)C(F)(F)C(F)(F)C(F)(F)C(F)(F)C(F)(F)C(F)(F)C(F)F` the outcome was “inactive”.
`CCOCOCC` was tested, and the outcome was “inactive”.
For `OCC(O)CC(F)(F)C(F)(F)C(F)(F)C(F)(F)C(F)(F)C(F)(F)C(F)(F)C(F)(F)F` (stereo not given), the outcome was “inactive”.
In the case of `FC(F)(F)C(F)(F)C(F)(F)C(F)(F)C(F)(F)C(F)(F)CC[Si](Cl)(Cl)Cl`, the outcome is reported as “inactive”.
With `CC1=CCC2C(=O)OC(=O)C2C1` (stereo not given) the outcome was “inactive”.
`N#CCCOCCC#N` was tested, and the outcome was “inactive”.
In the case of `OCC(O)CC(F)(F)C(F)(F)C(F)(F)C(F)(F)F` (stereo not given), the outcome is reported as “inactive”.
With `NCC(F)(F)C(F)(F)C(F)(F)C(F)(F)C(F)(F)C(F)(F)F` the outcome was “inactive”.
For `Cc1ccc(O)c(-n2nc3ccccc3n2)c1`, the outcome was “inactive”.
For `CCCC(=O)OCC(COC(=O)CCC)OC(=O)CCC`, the outcome was “inactive”.
With `O=S(=O)(Cl)C(F)(F)C(F)(F)C(F)(F)C(F)(F)C(F)(F)C(F)(F)C(F)(F)C(F)(F)F` the outcome was “inactive”.
`NCC(F)(F)C(F)(F)C(F)(F)C(F)(F)C(F)(F)C(F)(F)C(F)(F)C(F)(F)F` was tested, and the outcome was “inactive”.
In the case of `CCN(CC)c1ccc2c(c1)Oc1cc(N(CC)CC)ccc1C21OC(=O)c2ccccc21`, the outcome is reported as “inactive”.
With `COCCC(=O)OC` the outcome was “inactive”.
In the case of `CN(C)C(C)(C)CO`, the outcome is reported as “inactive”.
With `OCCCc1cccnc1` the outcome was “inactive”.
For `CC(=O)C=O`, the outcome was “inactive”.
With `O=C1C=CC(=O)N1c1ccccc1` the outcome was “inactive”.
`CCOC(=O)C1CC(=O)C(=C(O)C2CC2)C(=O)C1` (stereo not given) was tested, and the outcome was “inactive”.
`CCCCOC(=O)[C@H](C)O` was tested, and the outcome was “inactive”.
For `CCC(Cc1c(I)cc(I)c(N)c1I)C(=O)O` (stereo not given), the outcome was “inactive”.
In the case of `O=C(Cl)C(F)(F)C(F)(F)C(F)(F)C(F)(F)C(F)(F)C(F)(F)F`, the outcome is reported as “inactive”.
In the case of `C=CC(=O)OCC(F)(F)C(F)(F)C(F)(F)C(F)(F)C(F)(F)C(F)(F)C(F)(F)C(F)F`, the outcome is reported as “inactive”.
In the case of `NC(=O)C(F)(F)C(F)(F)C(F)(F)F`, the outcome is reported as “inactive”.
With `CCCCCCCCCc1ccc(OCCO)cc1` the AC50 was 24.3 µM (active).
